RXFP1 antagonist: qHTS Assay for Antagonists of the Relaxin Receptor RXFP1; Relaxin receptor 1 (Homo sapiens), Q9HBX9; HEK293-RXFP1, relaxin-stimulated cAMP HTRF, 30 min; stronger effect = lower value; activity change, negative = inhibition, % at 57.5 µM; 0.59% of 350,000 active; AID 1259400, 2018;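 active = activity change of -60% or lower, but not beyond a set lower limit; inconclusive = change between -60% and -40%, or beyond the set limit; inactive = change above -40%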; note: % is set by controls: 0 for no effect and ±100 for the full control effect
Target sequence (Q9HBX9 whole entry, looked up): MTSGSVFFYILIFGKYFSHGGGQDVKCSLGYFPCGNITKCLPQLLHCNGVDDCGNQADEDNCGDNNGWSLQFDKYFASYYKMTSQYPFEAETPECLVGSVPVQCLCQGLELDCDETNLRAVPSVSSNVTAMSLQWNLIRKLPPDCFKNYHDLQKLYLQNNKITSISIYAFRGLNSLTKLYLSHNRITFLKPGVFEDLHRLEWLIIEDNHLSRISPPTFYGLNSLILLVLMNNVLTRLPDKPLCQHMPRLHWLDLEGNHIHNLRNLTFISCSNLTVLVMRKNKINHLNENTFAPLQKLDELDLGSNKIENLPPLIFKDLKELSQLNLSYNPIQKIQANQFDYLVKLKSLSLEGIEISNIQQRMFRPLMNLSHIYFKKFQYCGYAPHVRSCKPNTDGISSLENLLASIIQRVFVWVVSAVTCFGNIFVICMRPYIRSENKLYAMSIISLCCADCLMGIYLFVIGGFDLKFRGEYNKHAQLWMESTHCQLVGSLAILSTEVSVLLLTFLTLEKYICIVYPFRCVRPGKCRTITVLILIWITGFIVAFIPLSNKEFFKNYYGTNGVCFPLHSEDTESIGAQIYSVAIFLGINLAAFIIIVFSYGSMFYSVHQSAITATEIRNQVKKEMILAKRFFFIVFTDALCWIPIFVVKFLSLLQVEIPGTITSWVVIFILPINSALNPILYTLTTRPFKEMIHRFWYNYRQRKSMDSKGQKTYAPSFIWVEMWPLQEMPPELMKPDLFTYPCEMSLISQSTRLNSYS
miR-21 act: qHTS Assay for Modulators of miRNAs and/orActivators of miR-21; HeLa miR-21 FLuc reporter, luciferase, 48 h; Potency, µM (doses to about 38.3 µM), without a hit: at the top dose activity change, positive = activation, hits mostly activators; 340,000 tested, under 10 active;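 note: % of control where 0% means no effect; miR-21 action dims this reporter so a rising signal means less miR-21 action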
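HeLa miR-21-FLuc reporter line, endogenous miR-21; 2000 cells/well in DMEM/10% FBS; compound titration up to ~40uM final, 48 h, 37 degree Celsius; luciferase detection reagent, 15 min lysis, CCD luminescence.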
KinaseGlo FLuc: Counterscreen for Luciferase (Kinase-Glo TM) Inhibition | Kinase-Glo luciferase, ATP luminescence, 8 min | Potency, µM (series often up to 38.3 µM), for the others: at the highest dose activity change, negative = inhibition, most hits filed as inhibitors | 0.28% of 200,000 active; note: potency is the fitted concentration of half-maximal effect; % is set by controls: 0 for no effect and ±100 for the full control effect; nearly all actives have a fitted effect of over 60% in size
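Recombinant Kinase-Glo luciferase, 10 uM ATP (linear range), luciferin; imidazole pH 7.2 / KCl / MgCl2 / Tween / BSA buffer; 8 min RT; luminescence.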
gsp antagonist: qHTS for Antagonists of gsp, the Etiologic Mutation Responsible for Fibrous Dysplasia/McCune-Albright Syndrome: qHTS. Potency, µM (highest dose often 76.9 µM), for inactives: at the top dose activity change, negative = inhibition, hits mostly inhibitors. gsp-mutant cells, cAMP HTRF, 30 min. 0.4% of 340,000 active; calls by dose curve; cell line not stated here;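 note: intracellular cAMP measured with PDE inhibitor Ro 20-1724 present during compound exposure; potency is the fitted concentration of half-maximal effect; % is set by controls: 0 for no effect and ±100 for the full control effect; nearly all actives have a fitted effect of over 65% in size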
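Cells, 2000/well, grown 16–24 h in DMEM 10% FBS with 0.5 mg/ml G418, then compounds plus […] (300 uM addition stock), 30 min at 37C. cAMP read by HTRF (cAMP-d2 and anti-cAMP antibody-K in lysis buffer) after 30 min RT.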
gsp ag: qHTS for Agonist of gsp, the Etiologic Mutation Responsible for Fibrous Dysplasia/McCune-Albright Syndrome: qHTS. Potency, µM (doses to about 76.9 µM), for the others: at the top dose activation (cAMP increase), most hits filed as activators. gsp mutant cells, cAMP HTRF, 30 min. 0.13% of 340,000 active. AID 624287, 2012; active = well fitted activation curve with a large enough effect; inconclusive = small, poorly fitted or top-dose-only effect, or another doubt; inactive = no such curve, though single readings can be large or run the other way; cell line not stated here;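 note: phosphodiesterase inhibitor Ro 20-1724 added with compounds to block cAMP breakdown; potency is the fitted concentration of half-maximal effect; nearly all actives have a fitted effect of over 60% in size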
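Cells stably selected in G418 were plated at 2000/well, grown 16-24 hr, then given compounds in DMSO with the PDE inhibitor […] (300 uM solution added) for 30 min at 37C; cAMP was read by HTRF.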
RXFP1 agonist: qHTS Assay for Agonists of the Relaxin Receptor RXFP1 | Relaxin receptor 1 (Homo sapiens), Q9HBX9 | HEK293T-RXFP1 cAMP TR-FRET, 30 min; response scale: percent of porcine relaxin response, buffer zero | Potency, µM (highest dose often 57.5 µM), for inactives: top-dose activation, hits mostly activators | 0.3% of 370,000 active | AID 2676, 2010; note: potency is the fitted concentration of half-maximal effect; % is set by controls: 0 for no effect and ±100 for the full control effect; nearly all actives have a fitted effect of over 60% in size
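HEK293T cells stably expressing RXFP1 were pretreated with the PDE4 inhibitor Ro 20174, exposed to compounds for 30 min at 37C, lysed, and cAMP was read by TR-FRET. Data normalized to buffer (basal) and 29 nM porcine relaxin (100%).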
* hit, by the source's call; ? = inconclusive; / = no result given; [ ] = remark or other dose. Rows were chosen to be rich in hits. Some 1% of all compounds tested hit in one or more screens of this group. Unless noted, calls come from the whole dose curve; as a rule, active = well fitted curve in the direction sought with a large enough effect; inconclusive = small, poorly fitted or top-dose-only effect, or another doubt; inactive = no such curve, though single readings can be large; an effect the other way counts as inactive or inconclusive.

SMILES	RXFP1 antagonist	miR-21 act	KinaseGlo FLuc	gsp antagonist	gsp ag	RXFP1 agonist
CCOC(=O)C1CCCN(S(=O)(=O)c2c(C)c(C)cc(C)c2C)C1 (stereo not drawn)	-15	-2%	3%	7.1µM*	-2%	-1%
Oc1ccc(CNCc2ccc3c(c2)OCO3)c2cccnc12	/	/	/	/	/	-2%
C=C1C(=C/C=C2\CCC[C@]3(C)[C@@H]([C@H](C)/C=C/[C@@H](O)C4CC4)CC[C@@H]23)C[C@@H](O)C[C@@H]1O	-72*	/	/	/	/	/
Cc1ccc(NC(=O)Nc2nnc(-c3ccncc3)s2)cc1C	-11	-2%	0%	45µM*	-1%	0%
CCOC(=O)CSc1nnc2n(-c3ccccc3)c(=O)c3c4c(sc3n12)CC(C(C)(C)C)CC4 (stereo not drawn)	-69*	-9%	/	/	/	4%
Cn1c(=O)c2ncn(CC(=O)NCCOc3ccccc3)c2n(C)c1=O	-15	-11%	-1%	13%	?	12%
Cn1cc(S(C)=O)c(=O)c2ccc(F)cc21 (stereo not drawn)	-15	/	/	/	/	/
CCn1c(=O)n(CC)c2cc(N3CCCC3)c(NC(=O)c3c(F)cccc3F)cc21	12	1%	/	32µM*	4%	-2%
O=C(COc1ccccc1)Nc1nccs1	3	-16%	10µM*	-3%	-10%	1%
Cc1nc(SCC(=O)N2CCN(C(=O)c3cccs3)CC2)c2c(C)c(C)sc2n1	-64*	/	/	-30%	?	17%
CCO[C@@H]1OC(C(=O)NCc2ccccc2)=C[C@H](C2CC2)[C@H]1CCCO	/	1%	/	-8%	?	1%
O=C(O)c1ccccc1C(=O)c1ccc(N2CCCC2)c([N+](=O)[O-])c1	-5	-18%	3%	-13%	11%[15.4 µM]	-3%
COc1ccccc1N1CCN(c2ccnc3cc(Cl)ccc23)CC1	6	24%	/	10%	21%	1%
c1ccc(-c2noc(-c3ccc4c(c3)OCO4)n2)nc1	10	?	2.8µM*	10%	-15%	0%
CC1CC1C(=O)OCc1cc(=O)n2cc(Br)ccc2n1 (stereo not drawn)	1	-60%	8%	5%	?	16%
CC(=O)c1ccc(N2CCN(C(=O)CCCn3c(=O)[nH]c4ccc(Br)cc4c3=O)CC2)cc1	-5	-1%	-1%	35µM*	20%	0%
COC(=O)N/N=C/c1cccc(OCCSc2ccc(Cl)cc2)c1	-62*	-37%	1%	-35%	3%[15.4 µM]	2%
CCC(C)S(=O)(=O)c1oc(-c2cccs2)nc1S(=O)(=O)c1ccccc1 (stereo not drawn)	-79*	?	/	/	/	1%
O=C(CCCCCn1c(=S)[nH]c2ccc(N3CCOCC3)cc2c1=O)NCc1ccccc1Cl	-104*	-5%	0%	?	-1%[15.4 µM]	?
CC(C)(C)c1ccc(C(=O)N(Cc2ccc(F)cc2)Cc2ccco2)cc1	-79*	?	/	/	/	1%
COc1ccccc1NC(=O)N1CCN(c2ccnc3cc(Cl)ccc23)CC1	-36	19%	/	35µM*	-3%[15.4 µM]	-2%
Cc1ccc(CN2COc3ccc4c(-c5ccccc5)cc(=O)oc4c3C2)cc1	-13	-1%	/	/	/	7%
COc1ccc2c(c1)c1c(C)c3cnccc3c(C)c1n2CCCN	/	/	-1%[7.66 µM]	/	/	/
O=C(N/N=C/c1cc(Br)c(Br)o1)c1cc2ccccc2o1	-63*	-17%	/	-18%	?	3%
COc1ccc(-c2csc(NC(=O)CSCc3c(C)noc3C)n2)cc1OC	-31	9%	/	?	-7%	-2%
SMILES	RXFP1 antagonist	miR-21 act	KinaseGlo FLuc	gsp antagonist	gsp ag	RXFP1 agonist
O=C1NN(c2ccc(F)c(Cl)c2)C(=O)/C1=C\c1cccc(OC(=O)c2cccs2)c1	-86*	-4%	-2%	-3%	-11%	0%
CNc1oc(-c2cccs2)nc1S(=O)(=O)c1ccccc1	-6	2%	-3%	-45%	1%[15.4 µM]	2%
O=C(Nc1ccccc1-c1nc2ccccc2s1)c1ccco1	-2	-4%	10%	24%	25µM*	20%
Cc1cc(C=O)c(C)n1-c1ccc(Oc2ccc([N+](=O)[O-])cn2)cc1	-10	29%	1%	10%	0%	2%
O=C(CN1C(=O)COc2ccccc21)NCCc1ccc(Cl)cc1	-4	-2%	/	/	/	4%
Clc1cccc(CSc2nnc(C3CCNCC3)o2)c1	-1	-17%	/	/	/	0%
CCOC(=O)Oc1ccc(CCNC(=O)[C@H](CCSC)NC(C)=O)cc1OC(=O)OCC	-11	/	/	/	/	/
CC(=O)c1ccc(N2CCN(CC(O)COC(c3ccccc3)c3ccccc3C)CC2)cc1 (stereo not drawn)	-28	5%	/	?	-29%[15.4 µM]	-6%
CCO[C@@H]1OC(C(=O)NCc2ccccc2)=C[C@H](C2CCCCC2)[C@H]1CCCO	/	4%	/	11µM*	-9%	-1%
COc1cccc(NC(=O)CN(C)C(=O)c2cc(-c3ccc(F)cc3)nc3ccccc23)c1	?	/	/	40µM*	-18%	-2%
CC1(C)Cc2ccccc2-c2nc(NN)[nH]c(=O)c21	-3	1%	/	-4%	24%	-2%
COc1ccc(/C=C2/SC(=O)N(CCNC(=O)C3COc4ccccc4O3)C2=O)cc1 (stereo not drawn)	-17	-15%	-1%	?	-11%	1%
COc1ccc2cc1Oc1cc3c(cc1OC)CC[N+](C)(C)[C@H]3Cc1ccc(cc1)Oc1c(OC)c(OC)cc3c1[C@@H](C2)[N+](C)(C)CC3	10	/	/	/	/	/
Cc1ccc(Cl)cc1NC(=O)c1nnn(Cc2ccccc2)c1N	-6	2%	/	/	/	1%
CCOC(=O)c1cc(-c2ccccc2)n(CCC(=O)NCCc2cccc(C)c2)c1C	-31	9%	/	/	/	-1%
COC(=O)c1[nH]c2ccc(Br)cc2c1NC(=O)CN1CCN(C2CCCCC2)CC1	-63*	?	5%	-6%	26%	0%
CC(=O)c1ccc(Nc2nc(=O)c3cccnc3s2)cc1	18	-39%	-1%	11%	10µM*	?
COc1cccc(Nc2nc3c(S(=O)(=O)c4cc(C)ccc4C)nnn3c3ccsc23)c1	3	-5%	/	/	/	1%

Source: PubChem (National Center for Advancing Translational Sciences (NCATS))
